In PMC4336329 (PLoS ONE, 2015):
Screen size: about 310,000 compounds; about 14,000 (4.5%) showed an effect of 50% or more. Effects have a minus sign here. This excerpt belongs to a sample that is enriched for strong results.

biological target: human ether-à-go-go-related gene (hERG) potassium channel (human, UniProt Q12809); assay: primary screen, population patch clamp on CHO cells stably expressing hERG; higher = less effect of the substance
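Also: peak tail current of the secondary pulse compared with the same well before compound.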

human ether-à-go-go-related gene (hERG) potassium channel, sequence (Q12809 whole entry, looked up): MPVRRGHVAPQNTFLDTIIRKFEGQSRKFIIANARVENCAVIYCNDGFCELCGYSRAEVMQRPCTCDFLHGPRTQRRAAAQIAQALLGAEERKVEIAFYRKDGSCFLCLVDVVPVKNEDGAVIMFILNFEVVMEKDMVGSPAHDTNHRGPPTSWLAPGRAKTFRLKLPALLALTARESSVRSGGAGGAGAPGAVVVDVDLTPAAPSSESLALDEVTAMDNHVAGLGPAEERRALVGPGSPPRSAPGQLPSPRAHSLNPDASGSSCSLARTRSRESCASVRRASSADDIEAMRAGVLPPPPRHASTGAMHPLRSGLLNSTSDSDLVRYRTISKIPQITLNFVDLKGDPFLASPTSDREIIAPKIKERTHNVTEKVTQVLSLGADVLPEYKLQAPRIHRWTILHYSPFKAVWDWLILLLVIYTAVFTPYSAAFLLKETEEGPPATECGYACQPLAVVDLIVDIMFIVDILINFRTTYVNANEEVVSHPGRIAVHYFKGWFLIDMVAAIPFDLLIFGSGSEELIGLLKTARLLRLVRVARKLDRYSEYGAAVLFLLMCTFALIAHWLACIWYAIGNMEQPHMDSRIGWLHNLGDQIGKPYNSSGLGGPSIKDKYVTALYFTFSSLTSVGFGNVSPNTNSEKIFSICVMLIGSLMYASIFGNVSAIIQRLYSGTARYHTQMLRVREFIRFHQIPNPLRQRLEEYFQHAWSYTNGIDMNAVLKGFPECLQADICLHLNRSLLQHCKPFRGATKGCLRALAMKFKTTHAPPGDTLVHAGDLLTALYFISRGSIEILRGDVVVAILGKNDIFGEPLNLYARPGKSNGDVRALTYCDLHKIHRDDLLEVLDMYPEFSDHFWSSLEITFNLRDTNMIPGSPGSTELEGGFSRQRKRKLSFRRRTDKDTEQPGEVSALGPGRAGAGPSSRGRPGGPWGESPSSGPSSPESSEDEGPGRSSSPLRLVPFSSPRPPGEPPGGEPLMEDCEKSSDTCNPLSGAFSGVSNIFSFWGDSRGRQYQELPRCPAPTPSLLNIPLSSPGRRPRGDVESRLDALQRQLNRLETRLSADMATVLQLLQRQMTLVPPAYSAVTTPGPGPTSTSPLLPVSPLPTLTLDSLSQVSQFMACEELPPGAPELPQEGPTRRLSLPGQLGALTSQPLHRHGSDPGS

In order of rising “hERG current change (%, negative = inhibition) at 10uM” value:
1. Cc1ncc(CN2CCCC(C(=O)Nc3ccc(-c4cccc(F)c4)cc3)C2)n1C (stereo not shown)  -69.5%
2. O=C(Nc1cccc(-c2ccc(F)cc2)c1)C1CCCN(Cc2cccnc2)C1 (stereo not shown)  -60.2%
3. COCCc1ncc(CN2CCCC(C(=O)Nc3cccc(-c4cccc(C)c4)c3)C2)cn1 (stereo not shown)  -56.6%
4. Cc1cccc(-c2cccc(NC(=O)C3CCCN(C(=O)c4ocnc4C)C3)c2)c1 (stereo not shown)  -53%
5. CCc1ncc(CN2CCCC(C(=O)Nc3cccc(-c4cccc(C)c4)c3)C2)cn1 (stereo not shown)  -48.8%
6. CCc1nc(C)c(C(=O)N2CCCC(C(=O)Nc3cccc(-c4cccc(C)c4)c3)C2)o1 (stereo not shown)  -42.5%
7. CCCc1ncc(CN2CCCC(C(=O)Nc3ccc(-c4cccc(OC)c4)cc3)C2)cn1 (stereo not shown)  -39.7%
8. Cc1ncoc1C(=O)N1CCCC(C(=O)Nc2cccc(-c3ccc(F)cc3)c2)C1 (stereo not shown)  -36.4%
9. Cc1ccc(C(=O)N2CCCC(C(=O)Nc3cccc(-c4ccc(F)cc4)c3)C2)cn1 (stereo not shown)  -29.1%
10. COc1ccccc1-c1ccc(SCc2cccc(C)c2)nn1  -26.6%
11. COC(=O)c1c(C)nc(C)c(C(=O)OC)c1-c1ccc(OC)cc1  -7.69%
12. Cc1ccc(CNC(=O)c2cccc3c2C(=O)c2ccc(N4CCCCC4)cc2S3(=O)=O)cc1  -6.76%
13. COc1ccc(C(=O)Nc2cc(Cl)ccc2Cl)c(OC)n1  -5.79%
14. CC1CC(C)CN(C(=O)c2cc3ccccc3o2)C1 (stereo not shown)  -2.2%
15. CCOC(=O)c1sc(N)c(C#N)c1CSc1nnc(C2CCCCC2)n1N  -1.65%
16. Cc1ncc(CN2CCCC(C(=O)Nc3ccc(-c4cccc(F)c4)cc3)C2)s1 (stereo not shown)  1.64%
17. O=C(O)C1=CC[C@@H](c2ccc(Cl)cc2)N(S(=O)(=O)c2ccc(Cl)cc2)[C@H]1c1ccc(F)cc1  4.97%
18. CCOc1ccc(CCNC(=O)Nc2ccccc2C)cc1OCC  5.4%
19. Cc1ccc(C(=O)C(C)OC(=O)CCN=C2NS(=O)(=O)c3ccccc32)cc1 (stereo not shown)  6.4%
20. Cc1cc(C)nc(N/N=C/c2cn[nH]c2-c2ccc(F)cc2)n1  8.66%
21. Cc1ccc(CCC(=O)Nc2ccc(Cl)cc2)o1  12.8%
22. Cc1ncc(CN2CCCC(C(=O)Nc3ccc(-n4ccnc4C)cc3)C2)cn1 (stereo not shown)  12.8%
